# Measured values from PubChem BioAssay AID1159580 (chemical genetic matrix, 2015).
# Among all 5,500 compounds or so, about 2,000 (36%) were called active. Inconclusive results (about 18%) are left out. Some of the results follow. A number with no mark means an inactive call. Rule as the data show it: active = normalized growth mostly below about 0.91 (no sharp cut-off); inconclusive = no clear call, values can overlap the other calls; inactive = mostly above about 0.92.
# Assay: chemical genetic growth profiling, strain panel (AID 1159580);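 also: tested at 20 µM; growth read once vehicle control cultures reached saturation at 30 °C; 1 = growth at the plate median or of vehicle wells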
# Details: growth OD
smiles,measurement,setting,value
C[C@@H]1CC[C@H]2[C@@H](C)C(=O)O[C@@H]3O[C@@]4(C)CC[C@@H]1[C@]32OO4,normalized growth,"S. cerevisiae deletion strains, locus YKL009W, strain mrt4, stronger effect = lower value",0.986
same,normalized growth,"S. cerevisiae deletion strains, locus YKL068W, stronger effect = lower value",0.914 (active)
same,normalized growth,"S. cerevisiae deletion strains, locus YKL085W, strain MDH1 (second series), stronger effect = lower value",0.906 (active)
same,normalized growth,"S. cerevisiae deletion strains, locus YKL085W, strain MDH1, stronger effect = lower value",0.906 (active)
same,normalized growth,"S. cerevisiae deletion strains, locus YKL160W, strain elf1, stronger effect = lower value",0.874 (active)
same,normalized growth,"S. cerevisiae deletion strains, locus YKL190W, strain CNB1, stronger effect = lower value",0.856 (active)
same,normalized growth,"S. cerevisiae deletion strains, locus YKR001C, strain vps1, stronger effect = lower value",0.692 (active)
same,normalized growth,"S. cerevisiae deletion strains, locus YKR026C, strain gcn3, stronger effect = lower value",0.953
same,normalized growth,"S. cerevisiae deletion strains, locus YKR091W, strain srl3, stronger effect = lower value",0.949
same,normalized growth,"S. cerevisiae deletion strains, locus YLL001W, strain dnm1, stronger effect = lower value",0.824 (active)
same,normalized growth,"S. cerevisiae deletion strains, locus YLL026W, stronger effect = lower value",0.876 (active)
same,normalized growth,"S. cerevisiae deletion strains, locus YLL041C, strain sdh2, stronger effect = lower value",0.946
same,normalized growth,"S. cerevisiae deletion strains, locus YLR027C, strain aat2, stronger effect = lower value",0.865 (active)
same,normalized growth,"S. cerevisiae deletion strains, locus YLR039C, strain RIC1, stronger effect = lower value",0.353 (active)
same,normalized growth,"S. cerevisiae deletion strains, locus YLR058C, strain SHM2, stronger effect = lower value",0.852 (active)
same,normalized growth,"S. cerevisiae deletion strains, locus YLR102C, strain apc9, stronger effect = lower value",0.94
same,normalized growth,"S. cerevisiae deletion strains, locus YLR113W, strain HOG1, stronger effect = lower value",0.698 (active)
same,normalized growth,"S. cerevisiae deletion strains, locus YLR221C, strain rsa3, stronger effect = lower value",0.812 (active)
same,normalized growth,"S. cerevisiae deletion strains, locus YLR258W, strain gsy2, stronger effect = lower value",0.918
same,normalized growth,"S. cerevisiae deletion strains, locus YLR262C, strain YPT6 (second series), stronger effect = lower value",0.375 (active)
same,normalized growth,"S. cerevisiae deletion strains, locus YLR262C, strain YPT6, stronger effect = lower value",0.364 (active)
same,normalized growth,"S. cerevisiae deletion strains, locus YLR268W, strain sec22, stronger effect = lower value",0.822 (active)
same,normalized growth,"S. cerevisiae deletion strains, locus YLR320W, strain mms22, stronger effect = lower value",0.674 (active)
same,normalized growth,"S. cerevisiae deletion strains, locus YLR330W, strain CHS5, stronger effect = lower value",0.879 (active)
same,normalized growth,"S. cerevisiae deletion strains, locus YLR342W, strain FKS1 (second series), stronger effect = lower value",0.82
same,normalized growth,"S. cerevisiae deletion strains, locus YLR342W, strain FKS1, stronger effect = lower value",0.885 (active)
same,normalized growth,"S. cerevisiae deletion strains, locus YLR357W, strain rsc2, stronger effect = lower value",1.02
same,normalized growth,"S. cerevisiae deletion strains, locus YLR370C, strain arc18, stronger effect = lower value",0.897 (active)
same,normalized growth,"S. cerevisiae deletion strains, locus YLR371W, strain rom2, stronger effect = lower value",0.929
same,normalized growth,"S. cerevisiae deletion strains, locus YLR384C, strain iki3, stronger effect = lower value",0.949
same,normalized growth,"S. cerevisiae deletion strains, locus YLR418C, strain cdc73, stronger effect = lower value",0.614 (active)
same,normalized growth,"S. cerevisiae deletion strains, locus YML016C, strain PPZ1, stronger effect = lower value",0.915 (active)
same,normalized growth,"S. cerevisiae deletion strains, locus YML032C, strain rad52, stronger effect = lower value",0.798 (active)
same,normalized growth,"S. cerevisiae deletion strains, locus YML120C, strain ndi1, stronger effect = lower value",0.839 (active)
same,normalized growth,"S. cerevisiae deletion strains, locus YML124C, strain tub3, stronger effect = lower value",0.936
same,normalized growth,"S. cerevisiae deletion strains, locus YMR058W, strain fet3, stronger effect = lower value",0.742 (active)
same,normalized growth,"S. cerevisiae deletion strains, locus YMR078C, strain ctf18, stronger effect = lower value",0.882 (active)
same,normalized growth,"S. cerevisiae deletion strains, locus YMR125W, strain sto1, stronger effect = lower value",0.925
same,normalized growth,"S. cerevisiae deletion strains, locus YMR129W, stronger effect = lower value",0.899 (active)
same,normalized growth,"S. cerevisiae deletion strains, locus YMR205C, strain PFK2, stronger effect = lower value",0.779 (active)
same,normalized growth,"S. cerevisiae deletion strains, locus YMR223W, strain ubp8, stronger effect = lower value",0.878 (active)
same,normalized growth,"S. cerevisiae deletion strains, locus YMR231W, strain pep5, stronger effect = lower value",0.928 (active)
same,normalized growth,"S. cerevisiae deletion strains, locus YMR263W, strain SAP30, stronger effect = lower value",0.81 (active)
same,normalized growth,"S. cerevisiae deletion strains, locus YMR307W, strain GAS1, stronger effect = lower value",0.651
same,normalized growth,"S. cerevisiae deletion strains, locus YNL067W, strain RPL9B, stronger effect = lower value",0.86 (active)
same,normalized growth,"S. cerevisiae deletion strains, locus YNL071W, strain lat1, stronger effect = lower value",0.705 (active)
same,normalized growth,"S. cerevisiae deletion strains, locus YNL128W, strain TEP1, stronger effect = lower value",0.757 (active)
same,normalized growth,"S. cerevisiae deletion strains, locus YNL153C, strain GIM3, stronger effect = lower value",0.811 (active)
same,normalized growth,"S. cerevisiae deletion strains, locus YNL183C, strain NPR1, stronger effect = lower value",0.748 (active)
same,normalized growth,"S. cerevisiae deletion strains, locus YNL209W, strain ssb2, stronger effect = lower value",0.867 (active)
same,normalized growth,"S. cerevisiae deletion strains, locus YNL233W, strain BNI4, stronger effect = lower value",0.81 (active)
same,normalized growth,"S. cerevisiae deletion strains, locus YNL248C, strain rpa49, stronger effect = lower value",0.902
same,normalized growth,"S. cerevisiae deletion strains, locus YNL250W, strain rad50, stronger effect = lower value",0.87 (active)
same,normalized growth,"S. cerevisiae deletion strains, locus YNL271C, strain bni1, stronger effect = lower value",0.883 (active)
same,normalized growth,"S. cerevisiae deletion strains, locus YNL298W, strain CLA4, stronger effect = lower value",0.861 (active)
same,normalized growth,"S. cerevisiae deletion strains, locus YNL307C, strain MCK1, stronger effect = lower value",0.754 (active)
same,normalized growth,"S. cerevisiae deletion strains, locus YNL322C, strain KRE1 (second series), stronger effect = lower value",0.904 (active)
same,normalized growth,"S. cerevisiae deletion strains, locus YNL322C, strain KRE1, stronger effect = lower value",0.857 (active)
same,normalized growth,"S. cerevisiae deletion strains, locus YNR049C, strain mso1, stronger effect = lower value",0.94
same,normalized growth,"S. cerevisiae deletion strains, locus YNR052C, strain pop2, stronger effect = lower value",0.842 (active)
same,normalized growth,"S. cerevisiae deletion strains, locus YOL006C, strain TOP1, stronger effect = lower value",0.605
same,normalized growth,"S. cerevisiae deletion strains, locus YOL012C, strain htz1",0.461
same,normalized growth,"S. cerevisiae deletion strains, locus YOL147C, strain pex11, stronger effect = lower value",0.869 (active)
same,normalized growth,"S. cerevisiae deletion strains, locus YOR001W, strain rrp6, stronger effect = lower value",0.855 (active)
same,normalized growth,"S. cerevisiae deletion strains, locus YOR061W, strain CKA2, stronger effect = lower value",0.92
same,normalized growth,"S. cerevisiae deletion strains, locus YOR069W, strain VPS5, stronger effect = lower value",0.911 (active)
same,normalized growth,"S. cerevisiae deletion strains, locus YOR070C, strain gyp1, stronger effect = lower value",0.814 (active)
same,normalized growth,"S. cerevisiae deletion strains, locus YOR080W, strain dia2, stronger effect = lower value",0.926
same,normalized growth,"S. cerevisiae deletion strains, locus YOR083W, strain WHI5, stronger effect = lower value",0.822 (active)
same,normalized growth,"S. cerevisiae deletion strains, locus YOR106W, strain vam3, stronger effect = lower value",0.784 (active)
same,normalized growth,"S. cerevisiae deletion strains, locus YOR136W, strain idh2, stronger effect = lower value",0.93
same,normalized growth,"S. cerevisiae deletion strains, locus YOR144C, strain elg1, stronger effect = lower value",0.927 (active)
same,normalized growth,"S. cerevisiae deletion strains, locus YOR184W, strain ser1, stronger effect = lower value",0.705 (active)
same,normalized growth,"S. cerevisiae deletion strains, locus YOR231W, strain MKK1, stronger effect = lower value",0.745 (active)
same,normalized growth,"S. cerevisiae deletion strains, locus YOR265W, strain rbl2, stronger effect = lower value",0.913 (active)
same,normalized growth,"S. cerevisiae deletion strains, locus YOR270C, strain vph1, stronger effect = lower value",0.633 (active)
same,normalized growth,"S. cerevisiae deletion strains, locus YOR290C, strain snf2, stronger effect = lower value",0.847 (active)
same,normalized growth,"S. cerevisiae deletion strains, locus YOR316C, strain cot1, stronger effect = lower value",0.94
same,normalized growth,"S. cerevisiae deletion strains, locus YPL051W, strain arl3, stronger effect = lower value",0.818 (active)
same,normalized growth,"S. cerevisiae deletion strains, locus YPL078C, strain atp4, stronger effect = lower value",0.796 (active)
same,normalized growth,"S. cerevisiae deletion strains, locus YPL106C, strain sse1, stronger effect = lower value",0.894
same,normalized growth,"S. cerevisiae deletion strains, locus YPL240C, strain hsp82, stronger effect = lower value",0.949
same,normalized growth,"S. cerevisiae deletion strains, locus YPL241C, strain CIN2, stronger effect = lower value",0.924 (active)
same,normalized growth,"S. cerevisiae deletion strains, locus YPL256C, strain CLN2, stronger effect = lower value",0.704 (active)
same,normalized growth,"S. cerevisiae deletion strains, locus YPR119W, strain clb2, stronger effect = lower value",0.927 (active)
same,normalized growth,"S. cerevisiae deletion strains, locus YPR141C, strain kar3, stronger effect = lower value",0.907 (active)
same,normalized growth,"S. cerevisiae deletion strains, locus YPR163C, strain tif3, stronger effect = lower value",0.958
same,normalized growth,"S. cerevisiae deletion strains, locus YPR167C, strain met16, stronger effect = lower value",0.909 (active)
same,normalized growth,"S. cerevisiae deletion strains, strain wtn01, stronger effect = lower value",0.818 (active)
same,normalized growth,"S. cerevisiae strains, strain wild type, stronger effect = lower value",0.852 (active)
